High-throughput results deposited in PubChem by Buhrlage Lab, Dana-Farber Cancer Institute and Novartis Institutes for BioMedical Research (Cambridge, Mass).
This is a sample that favours compounds with a hit; in the whole collection about 14% have one here.
USP28 inh = blocks human USP28 ubiquitin-rhodamine cleavage. 47,000 tested, 3% active. purified USP28, Ub-rhodamine cleavage fluorescence, 30 min. inhibition, % at 25 µM. Q96RU2
USP10 inh = inhibitors of human USP10 deubiquitinase; Q14694; purified USP10, Ub-rhodamine fluorescence, 60 min; inhibition, % at 20 µM; 47,000 tested, 1.1% active; AID 1645856
USP30 inh = human USP30 deubiquitinase inhibition; purified USP30, Ub-rhodamine cleavage fluorescence; inhibition, % at 25 µM; 47,000 tested, 5.3% active
USP17 block = blocks human USP17 ubiquitin-rhodamine cleavage; A8MUK1; purified USP17, Ub-rhodamine cleavage fluorescence, 3 h; inhibition, % at 50 µM; 47,000 tested, 6.5% active
Target sequence (A8MUK1 whole entry, looked up): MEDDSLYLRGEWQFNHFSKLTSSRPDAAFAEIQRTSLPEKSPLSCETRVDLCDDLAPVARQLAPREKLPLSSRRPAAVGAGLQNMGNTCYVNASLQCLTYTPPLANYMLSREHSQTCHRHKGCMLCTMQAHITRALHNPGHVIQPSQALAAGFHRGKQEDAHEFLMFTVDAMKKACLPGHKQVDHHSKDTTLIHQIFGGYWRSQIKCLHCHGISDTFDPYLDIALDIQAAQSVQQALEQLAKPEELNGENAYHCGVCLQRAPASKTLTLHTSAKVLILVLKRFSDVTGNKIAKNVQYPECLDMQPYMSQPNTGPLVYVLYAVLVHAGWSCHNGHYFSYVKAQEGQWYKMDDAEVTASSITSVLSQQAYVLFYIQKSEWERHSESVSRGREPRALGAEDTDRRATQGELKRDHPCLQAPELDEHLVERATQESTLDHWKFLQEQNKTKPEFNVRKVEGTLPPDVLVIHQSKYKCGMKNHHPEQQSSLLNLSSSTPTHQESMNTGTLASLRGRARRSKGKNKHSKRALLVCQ
USP8 block = blocks human USP8 ubiquitin-rhodamine cleavage. purified USP8, Ub-rhodamine cleavage fluorescence, 30 min. P40818. AID 1645853. 47,000 tested, 4.2% active. inhibition, % at 20 µM
Hits are given with their value; – = inactive; · = no result shown. Rule as the data show it: active = inhibition above about 30%; inactive = the rest.

SMILES	USP28 inh	USP10 inh	USP30 inh	USP17 block	USP8 block
CCn1cc(-c2ccnc3cc(C(=O)NC4(C)COC4)nn23)c(C)n1	–	–	–	–	–
Cc1cccc(C(=O)Nc2c(C)nn(Cc3cccc4ccccc34)c2C)c1	31	–	–	–	–
O=C(Nc1ccc2[nH]ncc2c1)c1ccc(F)cc1	–	–	–	–	–
N#Cc1cccc(C(=O)N2CC3CN(S(=O)(=O)c4ccccc4)CC(C2)O3)c1	–	–	–	–	–
Clc1ccc2nc(-c3ccccc3)cn2c1	–	–	–	–	–
COc1ccc(C(C(=O)NC2CCCCC2)N(C(=O)Cn2nnc3ccccc32)c2ccc(S(=O)(=O)N3CCC(C)CC3)cc2)cc1O (centres undefined)	–	–	33	–	–
COc1cccc(S(=O)(=O)N2CC[C@@H]3[C@H]2C(=O)N(C)[C@@H](C)C(=O)N3C)c1	–	–	–	–	32
Cc1cc(-c2nccnc2CC2CCCN(S(C)(=O)=O)C2)n[nH]1 (centres undefined)	–	–	–	–	–
c1ccc(CSc2c[nH]c3ccccc23)cc1	–	–	–	–	–
O=C(CCn1c(=O)c2ccccc2n(CC(=O)Nc2ccc3c(c2)OCCO3)c1=O)NCCc1ccccc1	–	–	–	48	–
O=C(CCCCCn1c(=O)[nH]c2ccccc2c1=O)Nc1ccccc1Br	–	–	35	–	–
Cc1nn(-c2ccc(Cl)cc2)c2[nH]c(=O)c(CNCc3cccs3)cc12	–	–	–	–	77
O=C(NCCc1c[nH]c2ccc(F)cc12)C(=O)Nc1cccc2ncccc12	–	–	–	45	–
Cc1ccc(NC(=O)c2nnn(-c3ccccc3)n2)cc1	–	–	–	–	–
COc1ccc(OC)c(NC(=O)C2Oc3ccccc3NC2=O)c1 (centres undefined)	51	–	–	–	–
Cc1nc2n(n1)CCN(C(=O)c1cc(C(C)C)[nH]n1)C2	–	–	–	–	–
CC(=O)Nc1ccc(S(=O)(=O)N2CCC(C(=O)NCCc3ccc(Cl)cc3)CC2)cc1	–	–	34	–	–
O=C1Cc2ccccc2C(=O)N1Cc1cccc(Cl)c1	–	–	–	–	88.4
Cc1ccccc1NC(=O)Nc1cccc(-c2nnc(-c3ccccc3)o2)c1	–	–	–	–	50.6
COc1cccc(-c2cc(C(F)(F)F)c3c(-c4ccccc4)nn(-c4ccccc4)c3n2)c1	–	–	–	–	–
COc1ccc(N2CCN(Cc3nnnn3Cc3ccc4c(c3)OCO4)CC2)cc1	–	–	53	42	–
Cc1csc(-c2[nH]ncc2-c2ccsc2)n1	34	–	–	–	–
C=C(C)Cn1c(CNC(=O)Cc2ccccc2)nc2ccccc21	–	–	–	–	–
CN1CCN(C(=O)c2ccc(NCc3ccc(F)cc3)c(S(=O)(=O)Nc3cc(F)ccc3F)c2)CC1	–	–	–	–	–
COc1ccccc1NC(=O)C1=CCN(Cc2ccc(F)cc2)CC1	–	–	–	–	–
SMILES	USP28 inh	USP10 inh	USP30 inh	USP17 block	USP8 block
Cc1nn(-c2ccc(Cl)cc2)c2[nH]c(=O)c(CNc3ccc(C(C)(C)C)cc3)cc12	–	–	–	39	–
CC(C)Cn1c(=O)[nH]c2c(C(=O)N3CCCCC3)snc2c1=O	–	–	–	–	–
Cc1ccc(C)c(NC(=O)C(Sc2nnc(C)n2Cc2ccccc2)c2ccccc2)c1 (centres undefined)	–	–	30	·	–
Cc1cc(O)cc2c1C(=O)c1c(O)ccc(O)c1C2=O	–	–	–	–	–
CCOc1ccc(CC(=O)NCC(=O)N2CCC3(CC2)NCCc2[nH]cnc23)cc1	–	–	–	–	30
COc1ccc(CCN2Cc3cc4ccccc4nc3OC2=O)cc1	–	–	–	–	–
Cc1cc(C)cc(NC(=O)Cc2nnc3c(-c4nc(C5CC5)no4)cccn23)c1	–	–	–	–	–
Cc1ccc(-c2ccnc(-c3ccc(OCc4ccc([N+](=O)[O-])cc4)cc3)n2)cc1	–	–	–	–	–
Clc1cccc(-n2ncc3c2ncn2nc(-c4ccccc4Cl)nc32)c1	–	–	–	–	–
CC(C)C(=O)N1Cc2ccccc2C2(CCNCC2)C1	–	–	–	–	–
COc1ccc(S(=O)(=O)c2cnc3ccccc3c2N2CCCC2)cc1	–	–	–	–	–
Cc1cc(Nc2cnccn2)cc(C2CCCN(S(=O)(=O)N(C)C)C2)n1 (centres undefined)	–	–	–	–	–
COc1ccc(CCNCc2c(C(=O)O)c(C)n(-c3ccccc3)c2C)cc1OC	–	–	–	–	–
Cc1ccc(NC(=O)c2c(O)c3cnn(C)c3[nH]c2=O)cc1C	–	–	–	–	84.8
C[C@H](Cc1cc2c(cc1O)OCO2)[C@@H](C)Cc1cc2c(cc1O)OCO2	97	84	93	100	64
c1ccc2oc(-c3cn[nH]c3)nc2c1	–	–	31	–	–
CCn1cc2nc(SCC(N)=O)n(Cc3ccc(OC)cc3)c(=O)c2n1	–	–	–	–	–
Cc1cccc(-c2nnc(SCC(=O)N3CCN(c4ccccc4)CC3)o2)c1	–	–	–	–	–
Cc1cc(=O)n(CC(=O)NCc2ccccc2F)c2c1c(C)nn2-c1ccccc1	–	–	33	62	–
CCOc1ccc(C(=O)OCC(=O)Nc2ccc3c(c2)OCCO3)cc1OC	–	–	–	–	–
O=C(Nc1ccc2c(c1)OCCO2)Nc1nnc(CC(=O)N2CCCCC2)s1	56.4	–	–	–	–
Cc1cc(=O)[nH]c(C2CCCN2C(=O)c2ccc3c(c2)OCCO3)n1 (centres undefined)	–	–	–	–	–
COc1ccc(CNc2nn3c(-c4cncc(OC)c4)cnc3s2)cc1	48	–	100	–	–
Cc1ccccc1NC(=O)c1c(O)c2cnn(Cc3ccccc3)c2[nH]c1=O	–	–	–	35.2	83.0
Cc1ccc(NC(=O)c2ccc3c(c2)N(S(C)(=O)=O)CC3)cc1	50	–	–	51	–
SMILES	USP28 inh	USP10 inh	USP30 inh	USP17 block	USP8 block
Cc1oc(-c2[nH]ncc2C(=O)N(C)C)cc1S(=O)(=O)NCc1ccc(Cl)cc1	–	–	–	–	–
Cc1cccc(Cn2cc(S(=O)(=O)N3CCOCC3)ccc2=O)c1	–	–	–	–	–
O=C(NCc1ccccc1Cl)c1ccc2cn[nH]c2c1	55.5	–	–	–	–
Cc1ccc(NCc2c(C(=O)O)n(C)c3ccccc23)c(Cl)c1	–	–	–	–	–
COc1ccc(-c2noc([C@@H]3C[C@H](NC(=O)Nc4ccc(C)cc4)CN3C)n2)cc1	–	–	42	–	–
FC(F)(F)c1cc(C(F)(F)F)c2ccc(N3CCC4(CC3)OCCO4)nc2n1	–	–	–	30	–
COc1cccc(N2CCN(C(=O)Cn3c(=O)[nH]c4ccccc4c3=O)CC2)c1	–	–	–	·	–
O=C1Nc2c(Cl)cc(Cl)cc2C1(O)c1sc(NC2CCCCC2)nc1-c1ccccc1 (centres undefined)	–	–	–	66	87
CC(NC(=O)C1CCN(S(C)(=O)=O)c2ccccc2O1)c1ccccc1 (centres undefined)	–	–	33	–	–
